Data as given in PubChem BioAssay AID434970 (Sanford-Burnham Center for Chemical Genomics, 2010).
The campaign covered roughly 11,000 compounds. About 310 (2.8%) were called active. This is one part of a sample in which actives are shown more often than they occur. Cut-off read from the data, not from the text of the source: active = activity change below about -85%; inactive = the rest.

Test system: intestinal alkaline phosphatase [Mus musculus]
Assay: mouse intestinal phosphatase enzyme activation – biochemical, luminescence, single concentration, confirmation (AID 434970)
Conditions: purified mouse IAP, CDP-Star luminescence, 30 min, at 10 µM; activation factor: measured here: IAP activation factor, stronger effect = higher value; activity change, negative = activation: stronger effect = lower value

| SMILES | activation factor | activity change, negative = activation |
| --- | --- | --- |
| O=C(Nc1nc(-c2cccs2)cs1)c1ccc(Cl)cc1 | 0.793 | 20.7% (inactive) |
| COc1ccc(N2CCN(CCCNC(=O)Nc3ccccc3)CC2)cc1 | 1.16 | -16.2% (inactive) |
| CC(C)CC(c1nnnn1Cc1cccs1)N1CCN(c2nc3ccccc3s2)CC1 (stereo unspecified) | 0.985 | 1.5% (inactive) |
| CC(C)c1ccc(CN2CCC(C(=O)NCc3cccnc3)CC2)cc1 | 1.04 | -4.3% (inactive) |
| Cc1ccc(NC(=O)C2CC(=O)Nc3nc4ccccc4n32)c(C)c1 (stereo unspecified) | 2.57 | -157% (active) |
| C#CCOCCOCCOCCNc1nc(N2CCN(C(=O)CCCCCCCCCCNC(=O)[C@H](CO)n3cc(CCCSC)nn3)CC2)nc(N2CCN(C(=O)CCCCCCCCCCNC(=O)[C@H](CCCCN)n3cc(C[C@@H](C)CC)nn3)CC2)n1 | 2.83 | -183% (active) |
| COc1ccccc1CNC(=O)C1(NC(=O)Nc2ccc(C)cc2)CCCCC1 | 3.44 | -244% (active) |
| O=C(NCCc1ccc(Cl)cc1)Nc1cccc(Cl)c1 | 1.92 | -92.5% (inactive) |
| O=C(CSc1nnc(Cn2nnc3ccccc32)o1)Nc1ccc(Cl)cc1 | 0.985 | 1.5% (inactive) |
| Cc1cc(C)cc(NC(=O)Nc2ccc3c(c2)N(C)C(=O)CS3)c1 | 2.54 | -154% (active) |
| Cc1ccc(-c2cc(-c3ccccc3)c3c(N)c(S(C)(=O)=O)sc3n2)cc1 | 0.966 | 3.45% (inactive) |
| CCOc1ccc2nc(NC(=O)Nc3ccccc3)sc2c1 | 1.04 | -3.8% (inactive) |
| CC1N(O)C(C)(C)C(c2ccccc2)=[N+]1[O-] (stereo unspecified) | 1.08 | -7.85% (inactive) |
| Cc1cc(C)cc(C(=O)N(NC(=O)Nc2ccc(Cl)cc2)C(C)(C)C)c1 | 4.22 | -322% (active) |
| Cc1ccc(OCCn2cnc3c(N)ncnc32)cc1 | 0.932 | 6.8% (inactive) |
| COc1ccc(NC(=O)Nc2ccc3c(c2)N(C)C(=O)CS3)cc1OC | 1.48 | -48.4% (inactive) |
| O=C(NCCN1CCN(Cc2ccccc2)CC1)Nc1cc(Cl)cc(Cl)c1 | 1.43 | -42.5% (inactive) |
| CCc1ccc(C(C)NC(=S)NCc2ccc(F)cc2)cc1 (stereo unspecified) | 1.11 | -10.5% (inactive) |
| CCOC(=O)C1=CN(Cc2ccc(Br)cc2)S(=O)(=O)NC1C (stereo unspecified) | 0.968 | 3.25% (inactive) |
| Fc1cccc(NC(=S)NCc2ccccc2Cl)c1 | 1.27 | -27.2% (inactive) |
| CC(C)C(OC(=O)c1ccco1)C(=O)NC1CCCCC1 (stereo unspecified) | 0.964 | 3.65% (inactive) |
| COC(=O)c1ccc(CNC(=O)Cn2cnc3c(NCc4ccccc4)ncnc32)cc1 | 0.989 | 1.05% (inactive) |
| CCOC(=O)/C=C(\C)Nc1cc(C)nn1-c1ccccc1 | 1.04 | -4.05% (inactive) |
| CCn1nccc1C(=O)Nc1ccc(Cl)c(Cl)c1 | 0.952 | 4.85% (inactive) |
| Cc1cc(Cn2nc(-c3ccccc3)cc2C(=O)NCc2cccc(C(F)(F)F)c2)on1 | 2.25 | -125% (active) |
| CCOC(=O)c1ccc(-n2c(C)nc3c(cnn3-c3ccc(Cl)cc3)c2=O)cc1 | 0.964 | 3.55% (inactive) |
| Cc1ccc(NC(=O)CN(C)C(=O)CCCN2C(=O)c3ccccc3C2=O)cc1 | 1.04 | -3.95% (inactive) |

| SMILES | activation factor | activity change, negative = activation |
| --- | --- | --- |
| Cc1onc(-c2ccccc2)c1CNC(=O)Nc1ccc(C(F)(F)F)cc1 | 1.99 | -99.1% (active) |
| CCCCNC(=O)C(C)N(CCN(C)C)C(=O)CCCN1C(=O)NC(c2ccc(Cl)cc2)C(C(=O)OCc2ccccc2)=C1C (stereo unspecified) | 1.19 | -18.9% (inactive) |
| CC[C@@H]1C(c2cccc(C)c2)=NN(c2ccccc2)[C@H]1C(=O)N1CCOC1=O | 1.14 | -14.2% (inactive) |
| O=C(Nc1ccccc1)Nc1ccc(-n2ccc(C(F)(F)F)n2)cc1 | 1.6 | -60% (inactive) |
| C=CCN(C(=O)CNC(=O)c1ccco1)C(C(=O)NC1CCCCC1)c1ccc(F)cc1 (stereo unspecified) | 1.05 | -5.3% (inactive) |
| O=C(CSc1nc2cccnc2n1Cc1ccccc1)N1CCCC1 | 1.07 | -7.2% (inactive) |
| COc1cccc(NC(=O)C2CCN(Cc3cnn(-c4ccccc4)c3-n3cccc3)CC2)c1 | 2.01 | -101% (active) |
| Cc1ccc2c(c1)nnn2C1CCN(S(C)(=O)=O)CC1 | 0.904 | 9.55% (inactive) |
| Cc1cc(C(F)F)nn1CC(=O)N1CCSCC1 | 0.984 | 1.65% (inactive) |
| O=C(Nc1cccc(F)c1)C1CC(=O)N(c2ccc(Cl)cc2)C1 (stereo unspecified) | 1.07 | -7.45% (inactive) |
| COc1ccc(OC)c(S(=O)(=O)n2ccnc2C)c1 | 0.998 | 0.15% (inactive) |
| O=C(O)c1ccccc1NC(=S)NC(NC(=O)c1ccccc1[N+](=O)[O-])C(Cl)(Cl)Cl (stereo unspecified) | 0.83 | 17% (inactive) |
| N#CCCn1c(=S)[nH]c2ccccc21 | 0.98 | 2% (inactive) |
| Cc1ccc(C)c(CN2CCC(CNC(=O)Nc3ccc(Br)cc3F)CC2)c1 | 1.55 | -54.9% (inactive) |
| S=C(NCCCc1ccccc1)Nc1ccccc1Cl | 1.26 | -26.2% (inactive) |
| C[C@H]1CN([C@@H](C)CO)C(=O)c2cc(NC(=O)NC3CCCCC3)ccc2O[C@H]1CN(C)C(=O)Nc1ccc(C(F)(F)F)cc1 | 1.58 | -58.1% (inactive) |
| C=CCn1cc(CN2CCC(C(=O)Nc3cccc(-c4cccc(F)c4)c3)CC2)c(C)n1 | 2.94 | -194% (active) |
| O=C(Nc1ccc(Cl)cc1)Nc1cc(S(=O)(=O)N2CCOCC2)ccc1N1CCCC1 | 2.15 | -116% (active) |
| COc1ccc(C2CC(c3ccccc3Cl)=NN2c2ccc(S(N)(=O)=O)cc2)cc1 (stereo unspecified) | 2.18 | -118% (active) |
| CC[C@]1(C(=O)OC)[C@H]2C(=O)N(C)C(=O)[C@H]2[C@H]2CN=C(SCc3ccc(C#N)cc3)N21 | 1.07 | -6.55% (inactive) |
| CN(C)C(=O)CCc1ccc2c3c([nH]c2c1)[C@]1(C)[C@@H](C(=O)N2CCOCC2)C[C@H](CC(=O)NCCc2ccccn2)C(=O)N1CC3 | 1.02 | -2.25% (inactive) |
| CCOC(=O)N1CCC(NC(=O)C2CCC(Cn3c(=O)[nH]c4ccccc4c3=O)CC2)CC1 (stereo unspecified) | 0.908 | 9.15% (inactive) |
| N#Cc1c2c(c(NCCCN3CCOCC3)n3c1nc1ccccc13)CCC2 | 0.904 | 9.6% (inactive) |
| c1ccc(NC2=NCCCCS2)cc1 | 1.06 | -5.6% (inactive) |
| COC(=O)C(NC(=O)CCc1c(C)nc2ncnn2c1C)C(C)C (stereo unspecified) | 0.949 | 5.15% (inactive) |
| COc1cc(O)c2c(c1)OC(C)(C)CC2=O | 1.08 | -7.6% (inactive) |
